IL-1B inflam inh: inhibitors of inflammasome signaling (IL-1 beta secretion). THP-1 LPS/ATP IL-1B secretion, AlphaLISA, 16 h; hits give low values. 360,000 tested, 4.7% active. AID 743279. activity change, % at 57.5 µM; in the data active means activity change below about -50%; inconclusive means mostly about -30% to -49%
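THP-1 cells pretreated 1 hr with compounds (up to 57.5 uM final), then stimulated with LPS (250 ng/mL final) plus ATP (1.25 mM final); secreted IL-1B measured by AlphaLISA after 16 hr, decreased signal indicating inhibition.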
D3 ag: agonists of human D3 dopamine receptor; P35462; D3R DiscoveRx beta-arrestin cells, luminescence, 90 min; max activation, %; 410,000 tested, 0.58% active; in the data active means max activation above about 30%
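Cells at 1500/well, incubated overnight, then treated with pinned compounds (dopamine as control) for 90 min at 37 degrees C. DiscoveRx reagent added for 30 - 60 minutes at room temperature; luminescence read.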
DT40 TDP1 no CPT: qHTS for Inhibitors of human tyrosyl-DNA phosphodiesterase 1 (TDP1): qHTS in cells in absence of CPT | DT40 Tdp1-/- hTDP1 cells, no CPT, ATP luminescence, 48 h | Potency, µM (doses to about 46.2 µM), actives largely listed as inhibitors | 420,000 tested, 15% active | AID 686978, 2013; further: nearly all actives have a fitted effect of over 55% in size
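Cells were dispensed at 400 per well, compounds added by pin tool, plates incubated ≥48 hr at 37 °C, then CellTiter-Glo added for 30 min at room temperature before luminescence reading. Line: DT40 Tdp1-/- complemented with hTDP1; camptothecin omitted.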
ClpP mod: qHTS Assay for Activators of ClpP | AID 651965, 2013 | ATP-dependent Clp protease proteolytic subunit (Bacillus subtilis (strain 168)), P80244 | 340,000 tested, 1.9% active | purified B. subtilis ClpP, FRET peptide cleavage, 20 min | Potency, µM (highest dose often 57.5 µM); active means well fitted falling curve with a large enough effect; inconclusive means small, poorly fitted or top-dose-only effect; inactive means no such curve, though single readings can be large or run the other way; further: the source files actives as falling curves though it sought activators and does not explain the sign; nearly all actives have a fitted effect of over 65% in size
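ClpP 10 microg/mL final, pH 8 Tris/KCl buffer with BSA, glycerol, Tween-20; compound pinned in; FRET-FV substrate; RT 20 min; Ex320/Em430; ΔFRET vs ADEP 5.8 microM, DMSO, no enzyme.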
DRD3 antagonist: D3 dopamine receptor (human) antagonism | D3R cells, DiscoveRx beta-arrestin luminescence, antagonist mode; hits give low values | 360,000 tested, 2.5% active | max response, negative = inhibition, % | AID 652054; in the data active means max response below about -50%; inconclusive means no clear call, values can overlap the other calls
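Cells expressing the human receptor were seeded at 1500 cells/well, incubated overnight at 37 degrees C in 5% CO2, then exposed to library compounds with dopamine controls for 90 minutes at 37 degrees C before luminescent detection.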
TDP1 cell CPT: growth inhibition of DT40 Tdp1-/-;hTDP1 cells with camptothecin (screen for TDP1 inhibitors) | chicken DT40 Tdp1-/-;hTDP1 cells + 20 nM CPT, ATP luminescence, 48 h | Potency, µM (doses to about 46.2 µM), usual class: inhibitors | 420,000 tested, 12% active; further: nearly all actives have a fitted effect of over 55% in size
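Chicken DT40 Tdp1-/- cells stably complemented with human TDP1 were seeded at 400 cells/well in medium containing 20 nM camptothecin, exposed to pin-transferred compounds, and grown at 37 °C for at least 48 hr. Viability was read as ATP luminescence.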
A number is an active result; - = inactive; ? = inconclusive; . = no result shown; ! = not confirmed by another sample; [ ] = another dose, or the depositor's remark. An excerpt weighted towards active compounds, which were near 21% of everything screened. Unless noted, the call rests on the fitted dose curve; in most records, active means well fitted inhibition curve with a large enough effect; inconclusive means small, poorly fitted or top-dose-only effect; inactive means flat fitted curve, though single readings scatter.

SMILES	IL-1B inflam inh	D3 ag	DT40 TDP1 no CPT	ClpP mod	DRD3 antagonist	TDP1 cell CPT
COc1cc(CN2CCCC(N3CCN(c4ccc(F)cc4)CC3)C2)ccc1F (stereo not drawn)	-	-	?	-	-	21µM
Cc1nn(CC(=O)N2CCC(N3CCCCC3)CC2)c(=O)c2c1sc1ccccc12	-	-	-	-	-	-
CC(CC(=O)Nc1ccc(C(N)=O)cc1)c1ccccc1 (stereo not drawn)	-	-	-	-	?	-
O=C(O)c1cc2cc(OCc3ccccc3)ccc2[nH]1	-	-	-	28.2µM	-	-
CCOc1ccc(NC(=S)NC(C)CCc2ccccc2)cc1 (stereo not drawn)	-	-	-	.	-	-
CCc1ccccc1NC(=O)CN1C(=O)CCSc2ccc(S(=O)(=O)N3CCCC3)cc21	.	-	?	-	.	?
Cc1ccc(NC(=O)c2ccc(NCCN)c([N+](=O)[O-])c2)cc1Cl	-	-	20.6µM	-	-	?
OC(c1ccccc1)c1ncc(-c2ccccc2Cl)[nH]1 (stereo not drawn)	-	-	-	-	-	-
COC(=O)Cn1c(=N)n(CCN2CCCCC2)c2ccccc21	-	-	-	-	-	-
Cc1ccccc1N(C(=O)Cn1nnc(-c2cccs2)n1)C(C(=O)NCCC(C)C)c1ccco1 (stereo not drawn)	-51	-	?	-	-	?
OCCC1CN(Cc2nc(-c3ccccc3)cs2)CCN1CCc1ccccc1 (stereo not drawn)	-	-	21µM	-	-	?
Cc1cc(N2CCN(C(=O)c3[nH]c(C(F)(F)F)nc3-c3ccccc3)CC2)c2ccccc2n1	-	-	15µM	-	-	16µM
COc1cc(/C=N/Nc2nc(C)nc3c2cnn3-c2ccccc2)ccc1O	-100	-	2.9µM	?	-	2.9µM
COc1ccc(N2CCN(C(c3nnnn3C3CCCC3)C(C)C)CC2)cc1 (stereo not drawn)	-	-	18µM	.	-	21µM
COc1ccc(OC)c(Nc2ncnc3sc(-c4ccccc4)cc23)c1	-	-	?	?	-	?
CN(C)c1cccc(C(=O)Nc2ccc(S(=O)(=O)Nc3nccs3)cc2)c1	-	-	-	-	?	-
CCCCNC(=O)c1nn(-c2ccc(C)cc2)c(=O)c2c1c1ccccc1n2C	.	-	2.6µM	-	.	8.2µM
COc1ccccc1C(=O)N/C(=C\c1cn(S(=O)(=O)N(C)C)c2ccccc12)C(=O)N1CCN(C)CC1	?	-	?	-	-	26µM
CCS(=O)(=O)N1CC(=O)N(c2ccc(C)c(C)c2)C(C)(C(=O)NC2CCCCC2)C1 (stereo not drawn)	.	-	-	-	.	-
O=C(CN1CCN(c2ccc(Cl)cc2)CC1)Nc1ccc(Cl)c(C(F)(F)F)c1	.	-	16µM	-	.	?
CC(C)=CCC/C(C)=C/CNC(=O)CC1C[C@H](C(=O)N2CCCCC2)[C@@]2(C)c3[nH]c4ccccc4c3CCN2C1=O (stereo partly drawn)	-	-	13µM	-	?	21µM
CCCCCn1c(=NC(=O)c2ccco2)c(C(=O)OCC)cc2c(=O)n3ccccc3nc21	-74!	-	15µM	16µM	-	16µM
NC(=O)c1nc(-c2ccccc2)c(-c2ccccc2)[nH]c1=O	-	-	2.31µM	-	-	0.581µM
O=C(O)c1cc2c(ncc3c(=O)n(-c4ccccc4)[nH]c32)s1	-	-	-	-	-	?
Cc1ccc(S(=O)(=O)NCC(=O)OCC(=O)NCc2ccc3c(c2)OCO3)cc1	-	-	-	.	-	-
SMILES	IL-1B inflam inh	D3 ag	DT40 TDP1 no CPT	ClpP mod	DRD3 antagonist	TDP1 cell CPT
Cc1cc(NC(=O)COC(=O)c2cc([N+](=O)[O-])ccc2N2CCOCC2)ccc1Br	?	-	16µM	.	-	?
COc1cc(-c2ccc(Cl)cn2)cc2c1OCCN(S(=O)(=O)C[C@]13CC[C@H](CC1=O)C3(C)C)C2	.	.	-	.	.	-[9.04 µM]
CC(C)OCCOc1ccc2oc(-c3ccco3)cc(=O)c2c1	-66.5	-	?	-	-	-
COc1cccc(NC(=O)C2CCCN2S(=O)(=O)c2ccc3c(c2)C(C)(C)C(=O)N3C)c1 (stereo not drawn)	-	-	?	-	-	-
COc1ccc(Br)cc1/C=C/c1ccc2cccc(O)c2n1	-	-	20.6µM	.	-	?
O=C(Nc1ccc(Oc2ccccc2)nc1)C1CCCCN1Cc1ccco1 (stereo not drawn)	-	-	4.11µM	-	-	4.11µM
COc1ccccc1C(=O)NC(=O)COC(=O)C1CC2CCCC(C1)C2=O (stereo not drawn)	-	-	-	-	-	-
Cc1ccc(NC(=O)CNc2ccccc2CN(C)C2CCCCC2)cc1	-	-	?	-	-	?
O=C(c1cccs1)c1cn(CCOc2ccc(F)cc2)c2ccccc12	.	-	21µM	-	.	16µM
O=C(CNc1cc(S(=O)(=O)N2CCOCC2)ccc1N1CCCC1)NCc1ccco1	-	-	-	.	-	-
CN(C(=O)c1cccc(C(=O)N(C)c2ccccc2)c1)c1ccccc1	-	-	-	-	-	-
CN(C)C1(CNC(=O)COc2ccc(C(C)(C)C)cc2)CCCCC1	.	-	?	-	.	?
COc1ccc(/C=C/c2cnc3ccccc3n2)cc1OC	.	.	20µM	-	.	?
Cc1cccc(NS(=O)(=O)c2ccc(Oc3ccccc3)cc2)n1	-	-	?	22µM	-	-
CCN1CCN(Cc2ccc(NC(=O)c3ccc(C)c(NC(=O)c4cncc(-c5cccs5)c4)c3)cc2C(F)(F)F)CC1	-110	-	1.6µM	-	-	2.3µM
COc1ccc(NC(=O)CN2CCN(Cc3ccc4c(c3)OCO4)CC2)cc1OC	-	-	-	-	-73	-
C=CCn1c(SCC(=O)Nc2cc(C)on2)nc2sc3c(c2c1=O)CCCC3	-	-	9.2µM	-	-	23µM
CCCCCCN1C[C@@H](n2cc(COC(=O)c3ccccc3)nn2)[C@H](O)C[C@@H]1c1ccc(Cl)cc1	-	-	21µM	-	-	13µM
COc1cc(OC)c(C2C(C(=O)N3CCOCC3)=C(C)NC3=C2C(=O)CC(C)(C)C3)cc1OC (stereo not drawn)	-	-	-	-	-	-
Cc1cc(C)c2cc(C#N)c(NCCNC(=O)c3ccccc3)nc2c1	-	-	?	-	-	?
O=[N+]([O-])c1ccccc1N(CC1CO1)S(=O)(=O)c1ccccc1 (stereo not drawn)	?	-	-	.	-	-
Cc1c(C(=O)N/N=C/c2c(O)ccc3ccccc23)nnn1-c1nonc1N	-	-	3.7µM	-	-	5.8µM
Cn1c(CCCNC(=O)c2ccccc2)nc2ccccc21	-	-	-	-	-53.9	-
